{"source": "PubChem BioAssay (Tox21)", "note": "Inconclusive results are not listed. Where a call stands in place of a potency, no number is given. Values without a mark were called inactive. Activity calls are given as the source filed them. The call rests on the fitted dose curve."}
{"target": "Acetylcholinesterase (Homo sapiens) (UniProt P22303)", "sequence (P22303 whole entry, looked up)": "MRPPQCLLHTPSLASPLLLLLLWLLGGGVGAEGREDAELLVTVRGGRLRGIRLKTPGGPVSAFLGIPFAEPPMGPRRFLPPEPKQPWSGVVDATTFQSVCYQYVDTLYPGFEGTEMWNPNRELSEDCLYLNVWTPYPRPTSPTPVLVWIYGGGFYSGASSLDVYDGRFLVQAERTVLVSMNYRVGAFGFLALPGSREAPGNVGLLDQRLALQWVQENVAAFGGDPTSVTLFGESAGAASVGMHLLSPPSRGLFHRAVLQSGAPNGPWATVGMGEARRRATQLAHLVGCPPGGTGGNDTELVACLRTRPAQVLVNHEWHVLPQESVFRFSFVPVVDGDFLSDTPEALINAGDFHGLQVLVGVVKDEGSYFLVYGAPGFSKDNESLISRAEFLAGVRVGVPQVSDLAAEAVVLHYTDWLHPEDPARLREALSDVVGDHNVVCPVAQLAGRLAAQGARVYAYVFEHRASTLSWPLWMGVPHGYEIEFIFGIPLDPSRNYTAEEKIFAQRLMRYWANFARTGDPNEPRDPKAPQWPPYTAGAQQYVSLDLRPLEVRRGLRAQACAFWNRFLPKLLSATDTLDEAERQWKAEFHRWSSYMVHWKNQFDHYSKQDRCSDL", "assay": "Acetylcholinesterase (AChE) small molecule antagonists: colormetric cell-based qHTS assay (AID 1347395); further: nearly all actives have a fitted effect of over 30% in size", "conditions": "SH-SY5Y cells AChE activity, colorimetric (Ellman); series mostly up to 115 µM", "procedure,_shortened": "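Neuroblastoma line SH-SY5Y supplied the enzyme; cells were preincubated with compound for 30 min at 37 C and 5% CO2. Acetylthiocholine with DTNB was then added for 90 min at 37 C, and thiocholine was measured by colour.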"}
{"compound": "CC(=O)/C=C/C1C(C)=CCCC1(C)C", "note": "(configuration not stated)", "Potency": "inactive"}
{"compound": "N#CCC(=O)NN", "Potency": "inactive"}
{"compound": "CC12CCCC=C1C(=O)OC2=O", "note": "(configuration not stated)", "Potency": "inactive"}
{"compound": "CC(C)c1ccc(C(=O)N=C(N)N)cc1S(C)(=O)=O", "outcome": "inactive"}
{"compound": "CO[Si](CCCn1c(=O)n(CCC[Si](OC)(OC)OC)c(=O)n(CCC[Si](OC)(OC)OC)c1=O)(OC)OC", "Potency": "inactive"}
{"compound": "O=c1[nH]c(=O)c2[nH]c(=O)[nH]c2[nH]1", "activity, negative = inhibition": "0.0138% [at 10.5 µM]"}
{"compound": "CCC(C)(C)c1ccc(CC(C)CN2C[C@@H](C)O[C@@H](C)C2)cc1", "note": "(some centres not stated)", "Potency": "inactive"}
{"compound": "COc1ccc(NC(C)=O)cc1N", "Potency": "inactive"}
{"compound": "C=CC(=O)N1CCOCC1", "Potency": "inactive"}
{"compound": "CC1=CC(=O)CCC1", "Potency": "inactive"}
{"compound": "CCN(CCO)c1cccc(C)c1", "Potency": "inactive"}
{"compound": "CCCCCCCCCCCC(=O)OCC(O)CO", "note": "(configuration not stated)", "Potency": "inactive"}
{"compound": "ON=C1CCCCC1", "Potency": "inactive"}
{"compound": "CC(C)OC(=O)CCC(=O)OC(C)C", "Potency": "inactive"}
{"compound": "CNC(=O)N(c1ccccc1)c1ccccc1", "Potency": "inactive"}
{"compound": "O[Si](c1ccccc1)(c1ccccc1)c1ccccc1", "Potency": "inactive"}
{"compound": "CC(C)=CCC/C(C)=C/CC/C(C)=C/CO", "Potency": "inactive"}
